# According to PubChem BioAssay AID463173 (ICCB-Longwood Screening Facility, Harvard Medical School, 2010):
# Screen size: about 52,000 compounds; about 4,300 (8.3%) were called active. This is one part of a sample in which actives are shown more often than they occur. A number with no mark means an inactive call. No stated cut-off is given here; in the data, active means survival mostly below about 52% (no sharp cut-off); inactive means mostly above about 56%.
# Tested on: DeltatarO mutant
# Assay: S. aureus survival, RN4220 and DeltatarO strains – OD600, teichoic acid synthesis inhibitors, primary screen (AID 463173)
# Conditions: S. aureus RN4220 wild type/DeltatarO growth, OD600, 18 h, active compounds read low, screened at 18.75 µg/mL (by protocol)
row,Compound,survival
1,COc1ccc(-c2nc(-c3cc4cc(Br)ccc4oc3=O)cs2)cc1,78%
2,Cc1ccc(-c2noc(-c3ccccc3NC(=O)c3ccccc3)n2)cc1,69%
3,CCOC(=O)c1ccc(NC(=O)c2c(-c3c(F)cccc3Cl)noc2C)cc1,59%
4,CCOC(=O)Cn1c(=O)oc2cc(S(=O)(=O)NCc3ccc(F)cc3)ccc21,72%
5,CCC(C(=O)Nc1cccc(Cl)c1C)n1nc(C)c2sc3ccccc3c2c1=O (stereo not drawn),72%
6,COC(=O)CSc1ncc2c(n1)-c1ccccc1N(Cc1ccc(Cl)cc1)S2(=O)=O,69%
7,COc1ccc(OC)c(CNc2ncc(-c3ccc(Cl)cc3)n2C)c1,25% (active)
8,COc1ccccc1Cn1ccn(Cc2ccc(C)cc2)c(=O)c1=O,112%
9,CCOC(=O)c1ccc(NC(=O)CS(=O)(=O)Cc2nc(-c3ccc(C)cc3)oc2C)cc1,95%
10,Cc1cc(NS(=O)(=O)c2ccc3nc(-c4ccccc4)[nH]c3c2)ccc1Br,-2% (active)
11,CCc1nn2c(=O)cc(COc3ccc(/C=C(\C#N)C(=O)Nc4ccc(F)cc4)cc3OC)nc2s1,106%
12,COC(=O)C1CC(=O)N(c2ccccc2)C1 (stereo not drawn),72%
13,Cc1oc2ccc(O)c(CN3CCN(C)CC3)c2c1C(=O)Nc1cccc(C(F)(F)F)c1,81%
14,CCOC(=O)c1ccc(NC(=O)CCC(=O)N2Cc3ccccc3Oc3ncccc32)cc1,92%
15,COc1ccccc1NC(=O)C1CCCN(c2nnc(C)c3c(C)n(-c4ccccc4)nc23)C1 (stereo not drawn),84%
16,CCOC(=O)C(=O)Nc1c(C(=O)Nc2cccc(F)c2)oc2ccccc12,97%
17,O=C(CCS(=O)(=O)c1cc(Br)cc2c1N(C(=O)C1CC1)CC2)N1CCN(c2cccc(C(F)(F)F)c2)CC1,59%
18,CC(C)Oc1ccc(CNC(=O)c2cccc(NC(=O)N3CCSc4ncccc43)c2)cc1,88%
19,CC(=O)c1ccc(NC(=O)COc2ccccc2-c2nc(C(C)C)no2)cc1,55% (active)
20,Cc1cc(C)cc(NC(=O)CSc2nnc(CNC(=O)c3c(F)cccc3Cl)o2)c1,132%
21,COc1ccc(CCNC(=O)c2ccc3c(c2)sc2nc(-c4ccc(C)cc4)cn23)cc1OC,81%

row,Compound,survival
1,CSc1cccc(NS(=O)(=O)c2ccc3[nH]cc(C(=O)N4CCCC4)c(=O)c3c2)c1,91%
2,COc1ccc(-c2nc(CSCC(=O)NCCc3ccc(C)cc3)c(C)o2)cc1OC,56%
3,CCCCOc1cccc(C(=O)Nc2ccc3oc(-c4cccnc4)nc3c2)c1,46% (active)
4,COc1ccc(NC(=O)CCNS(=O)(=O)c2cccc3nonc23)cc1,50% (active)
5,CCc1ccc(Cn2nnc3c(=O)[nH]c(C4CCCN(C(=O)c5cccc(Cl)c5)C4)nc32)cc1 (stereo not drawn),74%
6,Cc1ccccc1NC(=O)c1c(C)oc2ccc(O)c(CN3CCN(C)CC3)c12,77%
7,COc1ccc(CNC(=O)C(C)Sc2nc(-c3ccccc3)cc(C(F)(F)F)n2)cc1 (stereo not drawn),165%
8,COc1ccc(NC(=O)c2sc3nc(-c4ccc(OC)cc4)cc(C(F)(F)F)c3c2N)cc1,56%
9,Cc1ccc(NC(=O)CSc2nc3ccc(Br)cc3[nH]2)c(C)c1,42% (active)
10,Fc1ccc(Br)cc1C1C=C(c2ccc(Br)cc2)Nc2nnnn21 (stereo not drawn),91%
11,Cc1cc(-n2ccnc(NCCc3ccc(S(N)(=O)=O)cc3)c2=O)ccc1Br,94%
12,CCC(=O)Nc1cc(-c2cccc(C)c2)nn1-c1ccccc1,83%
13,Cc1cc(F)ccc1Nc1nc2ccc(Cl)cc2n2cnnc12,90%
14,COc1ccc(-n2nnc(-c3nsc(NC(=O)c4cccc(C)c4)n3)c2C)cc1OC,88%
15,CCOc1ccc(-c2nonc2NC(=O)c2oc3cc(C)ccc3c2C)cc1OCC,87%
16,COc1ccc2c(c1)c1c(c(=O)n(-c3ccc(F)c(Cl)c3)c(=O)n1CC(N)=O)n2C,96%
17,Cc1ccc(O)c(-c2ccnc3cc(-c4ccc(Cl)cc4)nn23)c1,86%
18,O=c1[nH]c(C2CCCNC2)nc2c1nnn2Cc1ccccc1 (stereo not drawn),98%
19,COc1ccc(CCN2C(=O)NC(NC(=O)c3ccccc3OC)(C(F)(F)F)C2=O)cc1OC (stereo not drawn),77%
20,CN(C(=O)c1nn(C)c2c1COc1ccccc1-2)c1cccc(C(F)(F)F)c1,81%
21,CCCCC(=O)N(c1ccc2oc(C)c(C(C)=O)c2c1)S(=O)(=O)c1ccc(F)cc1C,62%

row,Compound,survival
1,CCc1cccc(C)c1NC(=O)c1cc(C)nc2c1c(C)nn2-c1cccc(Cl)c1C,88%
2,Cc1ccc(NC(=O)CCNS(=O)(=O)c2ccc3c(c2)CCN3C(=O)C2CC2)c(Cl)c1,83%
3,Cc1ccc(CCNC(=O)Cn2ncc3c([nH]c4ccccc43)c2=O)cc1,102%
4,CCS(=O)(=O)CCSc1nc(-c2ccc(Br)cc2)cc(-c2ccccc2)c1C#N,85%
5,O=c1c(-c2ccc(Cl)cc2)c(C(F)(F)F)oc2c(CN3CCCCC3)c(O)ccc12,134%
6,COc1ccc2c(c1)-c1nc(NC(=O)c3ccc(OC)c(Br)c3)sc1CC2,59%
7,O=C(NC12CCC(O)C(SC1)C2O)c1ccccc1 (stereo not drawn),109%
8,CCn1c(=O)c2sccc2n2c(CCCC(=O)N3CCN(c4ccccc4OC)CC3)nnc12,91%
9,COc1ccc(Cn2ccc3nc(C)c(C(=O)N4CCN(c5ccccc5F)CC4)cc3c2=O)cc1,63%
10,COCCCNC(=O)c1oc2c(c1C)-c1nn(Cc3ccccc3Cl)cc1CC2,66%
11,COC(=O)c1ccccc1NC(=O)CSc1c2c(nc3ccc(Cl)cc13)CCCC2,86%
12,Cc1ccc(-c2nc3nc(C)cc(N4CCN(c5cc(Cl)ccc5C)CC4)n3n2)cc1,86%
13,Cc1nc(N2CCOCC2)c2c(C(=O)N3CCN(c4ccccc4)CC3)c(C)oc2n1,37% (active)
14,Cc1ccc(CSc2nc3c([nH]c4ccccc43)c(=O)n2C)cc1,94%
15,CCCCc1nn2c(=O)cc(CN(CC)c3ccccc3)nc2s1,73%
16,COc1ccc(-c2cc(C(=O)N3CCN(c4ccccc4)CC3)no2)cc1,77%
17,CCCOc1ccc(C(=O)N2CCC(c3nc4ccccc4s3)CC2)cc1,36% (active)
18,COc1ccc(CNC(=O)CSc2nc3cc4c(cc3cc2C#N)OCCO4)cc1,96%
19,COc1ccc(CCNC(=O)c2ccc3c(c2)N(Cc2ccc(F)cc2)C(=O)CS3)cc1OC,117%
20,O=C(CSc1nc2ccccc2n1CC(=O)N1CCCC1)N1CCCCC1,85%
21,COc1ccc(OC)c(-c2cc(C(=O)Nc3ccc(C)c(C)c3)no2)c1,-1% (active)

row,Compound,survival
1,COc1cccc(Cn2c(=O)n(Cc3ccco3)c(=O)c3oc4ccccc4c32)c1,66%
2,C/C=C1\NC(=S)N(Cc2ccccc2)C1=O,84%
3,c1ccc(Oc2ccc(N=NN3CCCCC3)cc2)cc1,74%
4,CCOc1ccc(OCC)c(NS(=O)(=O)c2ccc3c(c2)CCCN3C(C)=O)c1,73%
5,Cc1cc(Nc2ccc(Br)cc2)nc(C)n1,51%
6,COc1ccc(C(Nc2ccccn2)c2ccc3ccc(C)nc3c2O)cc1C (stereo not drawn),40% (active)
7,CCOc1ccc(C(=O)Nc2cc(-c3nc4ccccc4s3)ccc2OC)cc1,187%
8,CCOC(=O)C(CC)N1CCN(Cc2ccc(F)cc2)C(=O)C1=O (stereo not drawn),85%
9,N#C/C(=C/c1ccc(-c2cc(C(=O)O)ccc2Cl)o1)C(=O)NCCc1c[nH]c2ccccc12,12% (active)
10,O=C(NCc1ccccc1F)C(=O)NCC(c1ccco1)S(=O)(=O)c1ccccc1 (stereo not drawn),-5% (active)
11,COc1ccc2oc(=O)c(-c3nnc(-c4ccc(C)cc4)o3)cc2c1,138%
12,COc1cccc(NC(=O)C(=O)NCC(c2ccc3c(c2)OCO3)N2CCOCC2)c1 (stereo not drawn),49%
13,CC(=O)Nc1ccc(NC(=O)c2ccc(COc3ccc(Cl)cc3Cl)o2)cc1,46% (active)
14,CCOc1ccc(OCC)c(NC(=O)CN(c2ccc(C)cc2)S(=O)(=O)c2c(C)n[nH]c2C)c1,32% (active)
15,C=CCc1cccc2cc(C(=O)NCCc3c(C)[nH]c4c(C)cccc34)c(=O)oc12,48%
16,Cc1ccc(CN(C(=O)COc2ccc(C(C)C)cc2)C2CCS(=O)(=O)C2)o1 (stereo not drawn),87%
17,CCN(CC)CCNC(=O)c1nn(C)c2c1CS(=O)(=O)c1ccccc1-2,59%
18,O=C(NCc1ccccc1Cl)C1CCCN(S(=O)(=O)c2cccc3nsnc23)C1 (stereo not drawn),91%
19,CCOC(=O)c1cnc2ccc(OCC)cc2c1Nc1ccc(OCc2ccccc2Cl)cc1,9% (active)
20,O=C1c2[nH]nc(-c3ccccc3O)c2C(c2ccc(Cl)cc2)N1CCc1ccccc1 (stereo not drawn),4% (active)
